Data as given in PubChem BioAssay.
The source made the active and inactive calls. Unless noted, the rule behind the calls is not given here.

Experiments:
[1] = HepG2 liver cancer cell viability effects, profiling panel, resazurin fluorescence, 24 h, PK04 Diversity Set (AID 1172); conditions: higher = more signal
[2] = basal S. cerevisiae growth modulation, no modifier, primary screen, OD600, strain BY4716, 24 h, basal condition (AID 1173); conditions: OD600, 24 h, higher = more signal, called active from +8 up or from −8 down
[3] = MM1S myeloma cell viability, profiling panel, resazurin fluorescence, basal, 24 h, PK04 Diversity Set (AID 1174); conditions: higher = more signal, called active from +8 up or from −8 down;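 note: MM1S multiple myeloma cell line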
[4] = target: Dihydroorotate dehydrogenase (quinone), mitochondrial (Plasmodium falciparum (isolate 3D7)) (UniProt Q08210); assay: PfDHODH enzyme inhibitors, primary screen, biochemical, C-terminal His tag, absorbance 600 nm (AID 1175); conditions: DCIP absorbance 600 nm, higher = more signal, called active from +8 up or from −8 down;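 note: recombinant parasite enzyme with a five histidine tag at its C terminus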
Sequence of Dihydroorotate dehydrogenase (quinone), mitochondrial (Plasmodium falciparum (isolate 3D7)) (Q08210 whole entry, looked up): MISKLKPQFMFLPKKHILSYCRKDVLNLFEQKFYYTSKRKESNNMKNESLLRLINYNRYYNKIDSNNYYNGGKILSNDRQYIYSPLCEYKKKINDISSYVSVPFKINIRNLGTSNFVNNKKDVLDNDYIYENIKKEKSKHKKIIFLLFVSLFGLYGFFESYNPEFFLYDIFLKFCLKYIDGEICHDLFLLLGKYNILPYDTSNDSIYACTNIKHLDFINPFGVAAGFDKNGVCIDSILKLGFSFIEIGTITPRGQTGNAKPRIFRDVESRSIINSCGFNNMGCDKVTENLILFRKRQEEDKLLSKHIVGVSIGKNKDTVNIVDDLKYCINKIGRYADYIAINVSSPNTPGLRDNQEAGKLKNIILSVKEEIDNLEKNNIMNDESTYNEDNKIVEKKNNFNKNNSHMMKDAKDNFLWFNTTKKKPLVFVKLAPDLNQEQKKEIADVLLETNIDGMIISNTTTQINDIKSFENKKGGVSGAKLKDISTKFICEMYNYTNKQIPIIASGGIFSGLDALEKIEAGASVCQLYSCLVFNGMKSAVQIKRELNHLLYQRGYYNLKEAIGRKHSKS

[5] = P. aeruginosa biofilm formation inhibitors, primary screen, strain PAO1, LB-PBS medium, absorbance 600 nm (AID 1176); conditions: P. aeruginosa PAO1 growth/biofilm, A600, 12 h; higher = more signal
[6] = S. cerevisiae RM11-1a growth modifiers, primary screen, strain RM11-1a, OD600, basal, 24 h (AID 1177); conditions: OD600, 24 h, higher = more signal, called active from +8 up or from −8 down;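 note: cultures grown under basal conditions with no added stressor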
[7] = E. coli acrAB mutant growth effects, primary screen, E. coli filamentation inducers, strain DRC39, OD650, 24 h (AID 1178); conditions: higher = more signal, called active from +8 up or from −8 down;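 note: growth measured as culture turbidity by optical density at 650 nm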
[8] = E. coli acrAB mutant growth effects, primary screen, E. coli filamentation inducers, strain DRC39, OD650, 48 h (AID 1179);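 note: screen aims at cell division blockers that make cells filament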; conditions: E. coli DRC39 delta-acrAB growth, higher = more signal, called active from +8 up or from −8 down
[9] = RPMI8226 myeloma cell viability, profiling panel, resazurin fluorescence, basal, 24 h, PK04 Diversity Set (AID 1180); conditions: higher = more signal;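 note: RPMI8826 multiple myeloma cell line at 5000 cells per well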
[10] = target: E3 ubiquitin-protein ligase XIAP (Homo sapiens) (UniProt P98170); assay: XIAP binders, primary screen, biophysical, small-molecule microarray, fluorescence 635 nm (AID 1181); conditions: small-molecule microarray binding, higher = more signal;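 note: score merges 667 nm emission and signal to noise over triplicate slides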
Sequence of E3 ubiquitin-protein ligase XIAP (Homo sapiens) (P98170 whole entry, looked up): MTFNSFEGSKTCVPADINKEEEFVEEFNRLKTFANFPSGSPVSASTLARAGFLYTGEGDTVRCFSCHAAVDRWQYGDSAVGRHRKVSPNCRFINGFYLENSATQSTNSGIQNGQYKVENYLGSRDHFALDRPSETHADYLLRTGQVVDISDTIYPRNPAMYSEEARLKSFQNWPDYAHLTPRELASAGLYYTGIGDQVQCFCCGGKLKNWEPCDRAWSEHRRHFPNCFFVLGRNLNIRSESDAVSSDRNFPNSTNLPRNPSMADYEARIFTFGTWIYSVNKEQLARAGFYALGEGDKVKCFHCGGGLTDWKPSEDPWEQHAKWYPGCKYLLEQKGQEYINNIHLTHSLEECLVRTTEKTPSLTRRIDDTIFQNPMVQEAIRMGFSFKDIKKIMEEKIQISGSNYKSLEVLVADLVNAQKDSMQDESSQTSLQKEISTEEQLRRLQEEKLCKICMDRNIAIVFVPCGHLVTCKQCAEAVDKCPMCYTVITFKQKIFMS

[11] = test system: XIP peptide (Xip251-270) binding; assay: small-molecule binders of XIP peptide, primary screen, biochemical, small-molecule microarray, fluorescence 635/667 nm, 0.1 µg/mL protein (AID 1182); conditions: fluorescent protein binding, 635 nm, higher = more signal, called active from +8 up or from −8 down
XIP peptide (Xip251-270) = assay: small-molecule binders of XIP peptide, primary screen, biochemical, small-molecule microarray, fluorescence 635/667 nm, 0.5 µg/mL protein (AID 1183); conditions: small-molecule microarray binding, fluorescence 635 nm; higher = more signal
[12] = Plasmodium falciparum growth inhibition, primary screen, strain 3D7, DAPI fluorescence, 100 nL (AID 1184);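 note: parasites grown inside human red blood cells in medium with human serum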; conditions: P. falciparum 3D7 growth, 3 d, higher = more signal
[13] = target: Homeobox protein Hox-A13 (Mus musculus) (UniProt Q62424); assay: inhibitors of HoxA13-DNA binding, primary screen, biochemical, fluorescence polarization, labeled oligonucleotide (AID 1185); conditions: 15 min, higher = more signal, called active from +8 up or from −8 down
Sequence of Homeobox protein Hox-A13 (Mus musculus) (Q62424 whole entry, looked up): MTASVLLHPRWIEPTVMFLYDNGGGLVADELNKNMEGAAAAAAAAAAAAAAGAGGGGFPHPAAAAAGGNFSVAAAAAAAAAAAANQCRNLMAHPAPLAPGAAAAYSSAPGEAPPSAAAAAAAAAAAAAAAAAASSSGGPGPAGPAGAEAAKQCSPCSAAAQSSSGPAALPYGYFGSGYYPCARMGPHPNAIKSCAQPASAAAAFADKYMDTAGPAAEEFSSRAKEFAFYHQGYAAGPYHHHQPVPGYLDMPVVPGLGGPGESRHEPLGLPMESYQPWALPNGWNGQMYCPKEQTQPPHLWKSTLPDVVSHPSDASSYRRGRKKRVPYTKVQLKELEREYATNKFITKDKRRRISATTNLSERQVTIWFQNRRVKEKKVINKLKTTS

[14] = inhibitors of hydroxyurea-induced Chk1 phosphorylation, primary screen, imaging, HeLa, phospho-Chk1 antibody, percent positive cells (AID 1186); conditions: hydroxyurea-induced phospho-Chk1 immunofluorescence imaging, higher = more signal
[15] = inhibitors of hydroxyurea-induced Chk1 phosphorylation, primary screen, imaging, HeLa, phospho-Chk1 nuclear intensity (AID 1187); conditions: hydroxyurea-induced phospho-Chk1 immunofluorescence imaging, higher = more signal

SMILES	z-score [1]	z-score [2]	z-score [3]	composite z-score [4]	z-score [5]	z-score [6]	z-score [7]	z-score [8]	z-score [9]	composite z-score [10]	composite z-score [11]	composite z-score (XIP peptide (Xip251-270))	z-score [12]	z-score [13]	z-score [14]	z-score [15]
C[N+](C)(C)CCCCNC(=O)[C@H]1C[C@H]2C(=O)N[C@@H](Cc3ccccc3)C(=O)N2[C@H]1c1ccc(O)cc1	-1.87	0.606 (inactive)	-0.0345 (inactive)	-30.9 (active)	0.516 (inactive)	0.644 (inactive)	0.783 (inactive)	1.17 (inactive)	-0.9	-0.355	1.17 (inactive)	-0.229	0.498	-1.49 (inactive)	0.671 (inactive)	0.345 (inactive)
CC1CC/C=C\[C@H]2OC34C=CCN(c5ccc(Cl)cc5)C(=O)[C@H]3N(CCO)C(=O)[C@]4(C)C2C(=O)O1 (some centres undefined)	-0.349	-0.152 (inactive)	-1.13 (inactive)	-0.0582 (inactive)	0.0962 (inactive)	-0.245 (inactive)	-0.135 (inactive)	-0.672 (inactive)	0.102	-0.0785	1.21 (inactive)	0.18	-0.515	-4.66 (inactive)	-0.0711 (inactive)	-0.271 (inactive)
COC(=O)c1c(CC[C@@H](CO)NC(=O)N[C@@H](C)Cn2cc(C3(O)CCCCC3)nn2)oc(C(C)=O)c1C(=O)OC	-1.26	-2.52 (inactive)	-0.131 (inactive)	-2.71 (inactive)	0.0793 (inactive)	-0.314 (inactive)	0.104 (inactive)	-0.305 (inactive)	-0.8	-0.039	0.946 (inactive)	0.836	-2.45	-3.05 (inactive)	0.0032 (inactive)	0.715 (inactive)
COc1ccc([Si](C)(C)[C@@H]2[C@@H](CC(=O)N3Cc4ccccc4C[C@H]3CO)O[C@]3(C(=O)N(C)c4c(Br)cc(C)cc43)[C@H]2C)cc1	-2.26	-1.5 (inactive)	-6.01 (inactive)	0.961 (inactive)	1.85 (inactive)	1.7 (inactive)	1.34 (inactive)	1.01 (inactive)	-5.76	-0.089	-0.223 (inactive)	0.565	-2.35	-4.06 (inactive)	-0.79 (inactive)	-0.12 (inactive)
C=CC[C@@]1(C(N)=O)N=C(c2ccc(OCCCO)cc2)O[C@@H]1c1ccccc1CN=[N+]=[N-]	0.165	-0.935 (inactive)	0.348 (inactive)	-0.0357 (inactive)	0.426 (inactive)	-0.742 (inactive)	0.793 (inactive)	-0.597 (inactive)	0.093	-0.201	1.06 (inactive)	0.843	-1.7	-3.93 (inactive)	0.586 (inactive)	1.16 (inactive)
COCCOC(=O)N1C(=O)[C@@]2(c3cc(C#CC4=CCCCC4)ccc31)[C@H](C(N)=O)[C@H]1C(=O)O[C@H](c3ccccc3)[C@H](c3ccccc3)N1[C@@H]2c1ccc(OCCO)cc1	-0.746	1.04 (inactive)	-1.95 (inactive)	0.948 (inactive)	1.67 (inactive)	2.53 (inactive)	0.0123 (inactive)	0.505 (inactive)	-3.18	-0.102	0.134 (inactive)	0.729	-2	2.15 (inactive)	-0.116 (inactive)	-0.321 (inactive)
COC(=O)[C@@]1(Cc2ccc(F)cc2)[C@@H]2[C@@H](CC(=O)[C@H]2CC(=O)C(=O)N(C)C)CN1C(=O)c1ccccc1	-2.11	1.52 (inactive)	-1.4 (inactive)	-0.363 (inactive)	0.784 (inactive)	0.438 (inactive)	-0.287 (inactive)	-0.13 (inactive)	-2.97	0.0253	0.502 (inactive)	0.588	-1.11	-3.94 (inactive)	0.0598 (inactive)	0.186 (inactive)
CCCC#C[Si](O[C@H](CC)c1cn([C@H](CO)Cc2ccccc2)nn1)(C(C)C)C(C)C	0.442	-12.8 (active)	0.11 (inactive)	0.225 (inactive)	0.0885 (inactive)	0.852 (inactive)	-0.281 (inactive)	-0.154 (inactive)	0.114	-0.121	0.149 (inactive)	0.405	0.129	-0.713 (inactive)	0.112 (inactive)	-0.311 (inactive)
O=C1C2C=CC(C(O)c3c(F)cccc3Cl)N(Nc3ccccc3)C2C(=O)N1c1ccccc1 (centres undefined)	0.947	-1.48 (inactive)	-0.478 (inactive)	0.693 (inactive)	-0.131 (inactive)	-0.679 (inactive)	0.302 (inactive)	1.28 (inactive)	0.284	0.0975	0.469 (inactive)	0.702	-0.342	-3.25 (inactive)	0.653 (inactive)	0.683 (inactive)
C=C(CCCC)C(=O)CC[C@H](OC(C)=O)c1cccc(OCCO)c1	0.0379	-1.43 (inactive)	-0.602 (inactive)	-1.08 (inactive)	-0.387 (inactive)	-0.561 (inactive)	-0.878 (inactive)	-0.873 (inactive)	-0.482	-0.0746	0.162 (inactive)	-0.0976	-1.98	-5.04 (inactive)	-0.0717 (inactive)	-0.148 (inactive)
COCCCNC(=O)[C@@]1(Cc2ccccc2)N=C(c2ccc(OCCCO)cc2)O[C@H]1c1ccccc1	0.625	-1.05 (inactive)	-0.0938 (inactive)	0.282 (inactive)	0.19 (inactive)	-0.82 (inactive)	0.385 (inactive)	-0.456 (inactive)	0.297	-0.0376	0.111 (inactive)	0.752	-2	-5.35 (inactive)	0.129 (inactive)	0.221 (inactive)
CCOC(=O)C1=CCC(c2ccccc2)N(S(=O)(=O)CC[Si](C)(C)C)C1 (centres undefined)	1.17	-1.48 (inactive)	0.406 (inactive)	0.49 (inactive)	-0.461 (inactive)	-0.0286 (inactive)	-0.117 (inactive)	1.05 (inactive)	0.681	-0.192	-0.0447 (inactive)	0.113	-0.391	-2.31 (inactive)	-0.262 (inactive)	0.0088 (inactive)
COCCOC(=O)N1C(=O)[C@@]2(c3cc(C#Cc4ccc(OC)cc4)ccc31)[C@H](c1ccc(O)cc1)N1[C@H](c3ccccc3)[C@H](c3ccccc3)OC(=O)[C@H]1[C@@H]2C(=O)NC[C@H](O)c1ccccc1	-0.372	0.895 (inactive)	-0.5 (inactive)	1.49 (inactive)	0.429 (inactive)	0.95 (inactive)	0.351 (inactive)	-0.206 (inactive)	-0.573	-0.296	0.27 (inactive)	0.77	-1.66	-0.934 (inactive)	-0.192 (inactive)	0.249 (inactive)
CCOC(=O)C[C@H]1[C@H](OC(=O)Cc2ccc3c(c2)OCO3)[C@@H](NC(=O)c2ccc(-c3ccccc3)cc2)c2cc(OCCCO)ccc2N1C(=O)c1ccc2ccccc2n1	0.138	-2.85 (inactive)	0.878 (inactive)	-2.91 (inactive)	-0.906 (inactive)	-1.63 (inactive)	1.26 (inactive)	0.455 (inactive)	0.356	-0.102	-0.458 (inactive)	0.447	-2.38	-1.61 (inactive)	0.455 (inactive)	0.46 (inactive)
CN1C(=O)C2C=CC(C(O)Cc3ccccc3)N(Nc3ccccc3)C2C1=O (centres undefined)	-0.355	-0.836 (inactive)	-0.808 (inactive)	0.295 (inactive)	1.07 (inactive)	0.217 (inactive)	-0.553 (inactive)	-0.801 (inactive)	-0.541	-0.189	-0.0041 (inactive)	0.508	0.538	-4.51 (inactive)	-0.444 (inactive)	-0.889 (inactive)
O=C1OCC=C[C@H]2OC34C=CCN(c5ccc6ccccc6c5)C(=O)[C@H]3N(CCCCCCO)C(=O)[C@@H]4[C@@H]12 (some centres undefined)	0.551	-0.7 (inactive)	0.645 (inactive)	-1.24 (inactive)	-0.717 (inactive)	-0.472 (inactive)	0.841 (inactive)	0.982 (inactive)	0.683	0.086	0.458 (inactive)	0.2	-0.341	-5.38 (inactive)	-0.261 (inactive)	-0.572 (inactive)
COc1ccc(C(O)C2C=CC3C(=O)N(C)C(=O)C3N2N2CCCCC2)c2ccccc12 (centres undefined)	-1.2	-1.78 (inactive)	-1.64 (inactive)	0.238 (inactive)	0.503 (inactive)	0.806 (inactive)	-0.413 (inactive)	-0.68 (inactive)	-1.71	-0.202	0.591 (inactive)	0.637	-0.179	-4.89 (inactive)	0.294 (inactive)	0.312 (inactive)
COCC(=C=CC[C@@H](O)c1ccccc1OCCO)C[C@@H](O)c1cc(Cl)cc(Cl)c1O	-0.127	-2.33 (inactive)	-0.541 (inactive)	-1.31 (inactive)	0.26 (inactive)	0.216 (inactive)	-0.259 (inactive)	-0.424 (inactive)	-0.394	-0.0553	0.589 (inactive)	0.682	-1.84	-3.71 (inactive)	0.161 (inactive)	0.377 (inactive)
CN(C)CCCNC(=O)[C@@]1(c2ccc([N+](=O)[O-])cc2)CC(=O)N(C2CCCCC2)[C@@H]1c1ccc(CO)cc1I	-6.5	-11.7 (active)	-9.1 (active)	-1.19 (inactive)	0.0714 (inactive)	0.344 (inactive)	0.725 (inactive)	-1.28 (inactive)	-6.61	0.125	-0.117 (inactive)	0.248	-2.17	0.362 (inactive)	-0.227 (inactive)	-0.413 (inactive)
